In the library only some 3.8% were active in any assay of this set; here they are far more common.
ADAM17 inh: inhibits human ADAM17 | AID 720648 | P78536 | recombinant ADAM17, EDANS/DABCYL FRET peptide cleavage | inhibition, % at 6.95 µM | actives 0.83% (n = 370,000);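 active = inhibition above the mean of compounds lying between control limits plus 3 SD, set per campaign, cut at about 8.5% in these data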
FGF22 binding: shifts melting point of recombinant human FGF22. recombinant FGF22 thermal shift, SYPRO orange fluorescence; percent of sucrose octasulfate shift, DMSO zero. activity (Tm shift, normalised), % at 9.99 µM. actives 1.5% (n = 340,000);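 active = mean Tm shift, scaled 0 neutral to 100 positive control, at about 1.3% or above, every replicate too, limit read from the data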
Target sequence (Q9HCT0 whole entry, looked up): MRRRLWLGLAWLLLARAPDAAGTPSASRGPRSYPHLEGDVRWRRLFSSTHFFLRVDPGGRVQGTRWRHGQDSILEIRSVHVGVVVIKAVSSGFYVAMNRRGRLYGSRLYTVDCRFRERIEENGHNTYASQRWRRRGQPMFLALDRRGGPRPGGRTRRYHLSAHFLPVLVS
rRNA inh HTS: inhibits bacterial ribosomal RNA function over humanized ribosomes; E. coli WT GFP vs humanized-ribosome RFP mutants, fluorescence, 24 h; hits give low values; DMSO median 0, no signal -100; GFP signal change (wild-type ribosome), % (test concentration not listed); actives 1.6% (n = 350,000);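 active = significant combined selectivity score with lowered wild-type GFP, culture density cut under 30%, mutant RFP and density less affected; inactive = any of these conditions unmet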
ADAM10 inh: inhibits human ADAM10 | O14672 | recombinant ADAM10, EDANS/DABCYL FRET peptide cleavage, 3 h | inhibition, % at 7 µM | actives 0.62% (n = 370,000) | AID 720582;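 active = inhibition above a per-campaign cutoff equal to the mean of compounds falling between control-based bounds plus 3 SD, cut at about 20% in these data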
proKLK7 act: proKLK7 (human) activation, primary screen. purified proKLK7, EDANS-DABCYL substrate fluorescence; 100% is mature enzyme control, 0% vehicle. activation, % at 7 µM. actives 0.9% (n = 370,000). AID 652039;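 active = activation above the mean of all tested compounds plus 3 SD, computed per campaign excluding outliers beyond control limits, cut at about 13% in these data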
Target sequence (P49862 whole entry, looked up): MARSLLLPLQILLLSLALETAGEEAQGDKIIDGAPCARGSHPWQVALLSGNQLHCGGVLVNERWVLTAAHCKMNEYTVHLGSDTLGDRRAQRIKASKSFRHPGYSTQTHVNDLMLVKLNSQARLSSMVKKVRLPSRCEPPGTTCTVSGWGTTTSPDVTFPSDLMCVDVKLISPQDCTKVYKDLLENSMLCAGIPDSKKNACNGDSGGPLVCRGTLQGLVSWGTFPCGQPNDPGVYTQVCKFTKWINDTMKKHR
ADAM10 ctr: ADAM10 inhibition, counter-screen for ADAM17 exosite hits; inhibition, % at 6.95 µM; recombinant ADAM10, EDANS/DABCYL FRET peptide cleavage, 3 h; shares compounds with ADAM17 inh; actives 47% (n = 2,900); AID 743256;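 active = mean inhibition over the triplicate runs exceeds the activity threshold set in the earlier primary screen, cut at about 20% in these data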
ADAM17 confirm: human ADAM17 inhibition, confirmation | shares compounds with ADAM17 inh | actives 65% (n = 2,900) | recombinant ADAM17, EDANS/DABCYL QFRET peptide cleavage | inhibition, % at 6.95 µM;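 active = mean inhibition across replicates above the hit cutoff set in the primary screen, cut at about 8.5% in these data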
Large screens that a line does not name were inactive (follow-up assays come after a bar, where shown); ! = not confirmed by another sample.

O=C(NCC[C@@H]1CC[C@@H](NS(=O)(=O)c2ccccc2)[C@H](CO)O1)c1ccc2c(c1)OCO2	none (no result: ADAM17 inh, ADAM10 inh, proKLK7 act)
Cc1ccc2oc(=O)cc(CN3CC(C)OC(C)C3)c2c1 (centres undefined)	none
CCCCOc1ccc(NC(=O)CN2CCN(Cc3ccccc3)CC2)cc1	ADAM17 inh 8.8 | ADAM10 ctr inactive | ADAM17 confirm inactive
COc1ccccc1CCn1c(N)c(C#N)c2nc3ccccc3nc21	none (no result: FGF22 binding, rRNA inh HTS)
Cc1nn(C)cc1NC(=O)C[C@@H]1CC[C@@H]2[C@@H](COc3ccc(NC(=O)Nc4cccc(Cl)c4)cc3C(=O)N2C)O1	none (no result: ADAM17 inh, ADAM10 inh, proKLK7 act)
COC(=O)[C@]12C[C@H](CC(=O)NCc3ccc(C)o3)C(=O)N(Cc3ccccc3)C1=C[C@H](C1CCCC1)O[C@@H]2C	ADAM17 inh 12.3 | ADAM10 ctr inactive | ADAM17 confirm inactive
COc1cc(NC(=O)c2cc(C)on2)cc(C(=O)Nc2cccc(C(F)(F)F)c2)c1	ADAM17 inh 12! | ADAM10 ctr 34 | ADAM17 confirm 16
Cc1coc2c(C)c3oc(=O)c4c(c3cc12)CCCC4	none (no result: FGF22 binding)
COc1ccc(N2CCN(C(=O)C3CCN(S(=O)(=O)c4c(C)noc4/C=C/N(C)C)CC3)CC2)cc1	ADAM17 inh 10 | ADAM10 ctr inactive | ADAM17 confirm inactive
COc1ccc(C2OC(CCc3ccccc3)CC3=C2C(=O)OC(C)(C)O3)cc1 (centres undefined)	ADAM17 inh 8.7 | ADAM10 ctr inactive | ADAM17 confirm inactive
COc1ccc(NC(=O)Nc2ccc3c(c2)C(=O)N([C@@H](C)CO)C[C@@H](C)[C@@H](CN(C)C(=O)Cc2ccccc2)OCCCC[C@H](C)O3)cc1	none (no result: ADAM17 inh, ADAM10 inh, proKLK7 act)
COc1ccc(S[C@]2(C(=O)N(C)C)CC(=O)N(C(=O)CCc3ccccc3)[C@@H]2c2ccc(OC)cc2)cc1	ADAM17 inh 10 (no result: FGF22 binding, rRNA inh HTS) | ADAM10 ctr inactive | ADAM17 confirm 9.8
CCn1c(O)c(N=Nc2ccc(Cl)c(C(=O)O)c2)c2ccccc21	none
COc1ccc(NC(=O)N2CC3(C2)CN(CC2CC2)[C@H](CO)c2c3c3ccc(OC)cc3n2C)cc1	none (no result: ADAM17 inh, ADAM10 inh, proKLK7 act)
O=[N+]([O-])c1ccc(C2=NN(CCO)C(=Nc3ccc(OC(F)(F)F)cc3)SC2)cc1	ADAM17 inh 12 | ADAM10 ctr 32 | ADAM17 confirm 18
CC(C)(C)OC(=O)NCCOC(=O)c1[nH]cnc1C(=O)NCc1ccccc1	ADAM17 inh 11 | ADAM10 ctr inactive | ADAM17 confirm inactive
CC(c1nnnn1C1CCCCC1)N(Cc1ccccc1)Cc1cccnc1 (centres undefined)	ADAM17 inh 9.4 (no result: FGF22 binding, rRNA inh HTS) | ADAM10 ctr inactive | ADAM17 confirm inactive
CO[C@H]1CN(C)C(=O)c2ccc(NC(=O)C3CC3)cc2OC[C@@H](C)N(Cc2ccncc2)C[C@@H]1C	none (no result: ADAM17 inh, rRNA inh HTS, ADAM10 inh, proKLK7 act)
Cc1c(Cl)cccc1NC(=S)/C(=C(\[O-])c1ccc(Cl)s1)[n+]1ccccc1	ADAM17 inh 9.6 (no result: FGF22 binding, rRNA inh HTS) | ADAM10 ctr inactive | ADAM17 confirm inactive
COc1cc(NC(=O)c2ccc(S(=O)(=O)N(C)c3ccccc3OC)cc2)cc(OC)c1	ADAM17 inh 9.4 | ADAM10 ctr 24.7 | ADAM17 confirm 13.2
CC1CCCN(c2ccc(C(=O)Nc3ccc4c(c3)OCO4)cc2[N+](=O)[O-])C1 (centres undefined)	none (no result: FGF22 binding, rRNA inh HTS)
Cc1ccc(S(=O)(=O)Nc2ccc3c(c2)C(=O)N([C@@H](C)CO)C[C@@H](C)[C@H](CN(C)Cc2ccc(C(F)(F)F)cc2)OCCCC[C@@H](C)O3)cc1	none (no result: ADAM17 inh, ADAM10 inh, proKLK7 act)
CCN(CC)CCN(C(=O)/C=C/c1cccs1)c1nc2ccc(F)cc2s1	none
COc1ccc(OCC(=O)Nc2c(Cl)ccc3nsnc23)cc1	none
Fc1ccc(Cn2c(SCc3ccc(F)c(C(F)(F)F)c3)nnc2C(F)(F)F)cc1	ADAM17 inh 8.8 (no result: FGF22 binding, rRNA inh HTS) | ADAM10 ctr 37.1 | ADAM17 confirm 16.9

Screening data: PubChem BioAssay, several laboratories
